Inconclusive results are not listed. Calls of active or inactive are those of the source. Unless noted, calls follow the shape of the dose curve; as a rule, active = well fitted curve in the direction sought with a large enough effect in the repeat runs; inconclusive = weak or mixed curves; inactive = no such curve, though single readings can be large; an effect the other way counts as inactive or inconclusive.
Tests used:
[1] = qHTS assay for small molecule agonists of the p53 signaling pathway (AID 651631; calls by dose curve; also: nearly all actives have a fitted effect of over 15% in size)
How it was run: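 HCT-116 cells carrying a stable p53 response element–beta-lactamase reporter were plated, rested 5 h at 37 °C, then exposed to compound in DMSO for 16 h at 37 °C; reporter activity was read as FRET substrate fluorescence after 2 h at room temperature.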

[2] = qHTS assay for small molecules that induce genotoxicity in human embryonic kidney cells expressing luciferase-tagged ATAD5 (AID 651632); also: nearly all actives have a fitted effect of over 15% in size
How it was run: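 Luminescence read-out: after 16 hr compound exposure at 37C, ATAD5-luciferase HEK293T cells received Amplite, 30 min RT, then CCD imaging. A rise in signal marks genotoxic stress.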

[3] = qHTS assay for small molecule agonists of the p53 signaling pathway - cell viability (AID 651633; calls by dose curve; also: series mostly up to about 83 µM; nearly all actives have a fitted effect of over 30% in size)
How it was run: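 Viability counter-read: CellTiter-Glo luminescence (30 min, room temperature) in the same p53RE-bla plates. These plates had been exposed to compounds for 16 h at 37 C.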

[4] = qHTS assay for small molecules that induce genotoxicity in human embryonic kidney cells expressing luciferase-tagged ATAD5 - cell viability (AID 651634; calls by dose curve; also: nearly all actives have a fitted effect of over 25% in size)
How it was run: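 HEK293T ATAD5-luc cells, 2,000/well; compound 15.5 hr, 37C/5% CO2; CellTiter-Fluor 30 min, 37C; fluorescence read.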

[5] = qHTS assay for small molecule disruptors of the mitochondrial membrane potential - cell viability (AID 720634; calls by dose curve;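 also: human HepG2 liver cancer cells; series mostly up to about 83 µM; nearly all actives have a fitted effect of over 20% in size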)
How it was run: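 Luminescence from CellTiter-Glo (ATP content) gave viability in HepG2 cells, read in the same wells as the MMP dye assay after 1 hr compound exposure at 37 C.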

[6] = qHTS assay for small molecule disruptors of the mitochondrial membrane potential (AID 720635)
How it was run: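 Mitochondrial membrane potential tracked with Mito-MPS dye, red aggregates (ex 540/em 590 nm) against green monomers (ex 490/em 535 nm). Compound treatment 1 hr at 37C, dye 30 min in HepG2.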

[7] = qHTS assay to test for compound auto fluorescence at 590 nm (red) in HepG2 cells (AID 720674)
How it was run: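 We screened compounds on adherent HepG2 cells, incubating them for an hour at 37 C in 5% CO2 before reading emission at 590 nm under 540 nm excitation; values reflect equivalence to Rose Bengal sodium fluorescence.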

[8] = qHTS assay to test for compound auto fluorescence at 535 nm (green) in HepG2 cells (AID 720675)
[9] = qHTS assay to test for compound auto fluorescence at 590 nm (red) in HEK293 cells (AID 720679)
How it was run: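 Plates of HEK293 cells (10% dialyzed FBS) are treated with 23 nL compound or DMSO vehicle after a 4-5 hr attachment period, incubated overnight at 37C, and read for red fluorescence at 540/590nm.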

[10] = qHTS assay to test for compound auto fluorescence at 535 nm (green) in HEK293 cells (AID 720680)
[11] = qHTS assay to test for compound auto fluorescence at 460 nm (blue) in HEK293 cell free culture (AID 720681)
How it was run: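 Blue fluorescence (Ex 405/Em 460 nm, triamterene-equivalent) was read immediately after pin transfer of compound or DMSO into medium (DMEM, 10% FBS) without cells.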

[12] = qHTS assay to test for compound auto fluorescence at 535 nm (green) in HEK293 cell free culture (AID 720682)
How it was run: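 Read-out: 485/535 nm fluorescence intensity, calibrated against fluorescein. Medium only (DMEM + 10% FBS, no cells); test compound or DMSO vehicle added by pintool before plate reading.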

[13] = qHTS assay to test for compound auto fluorescence at 590 nm (red) in HEK293 cell free culture (AID 720683)
How it was run: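 Red-channel autofluorescence of compounds in culture medium (DMEM, 10% FBS), no cells, measured at 540/590 nm. Rose Bengal sodium is the reference fluorophore for equivalence.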

[14] = qHTS assay to test for compound auto fluorescence at 590 nm (red) in HepG2 cell free culture (AID 720684)
How it was run: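 Cell-free; medium MEM + 10% FBS; compound or DMSO added by pintool; read Ex 540/Em 590 nm; Rose Bengal sodium as red reference fluorophore.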

[15] = qHTS assay to test for compound auto fluorescence at 460 nm (blue) in HepG2 cell free culture (AID 720685)
How it was run: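 Cell-free plates of MEM plus 10% FBS received 23 nL compound or DMSO vehicle; blue-channel (405/460 nm) intensity scored against triamterene as reference fluorophore.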

[16] = qHTS assay to test for compound auto fluorescence at 535 nm (green) in HepG2 cell free culture (AID 720686)
[17] = qHTS assay to test for compound auto fluorescence at 460 nm (blue) in HepG2 cells (AID 720687)
How it was run: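 Blue-channel autofluorescence (Ex/Em 405/460 nm, triamterene-equivalent) was measured after 1 hr compound exposure at 37 C, 5% CO2. Cells were HepG2, plated overnight at 37 C in MEM plus 10% FBS.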

[18] = qHTS assay to test for compound auto fluorescence at 460 nm (blue) in HEK293 cells (AID 720678)
How it was run: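 After cell attachment (4-5 hr, 37C), compounds were pinned onto HEK293 monolayers in 10% dialyzed FBS medium. The blue channel (405/460 nm) was read following overnight culture. Equivalency was calculated against triamterene.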

[19] = biological target: Glucocorticoid receptor (Homo sapiens) (UniProt P04150); experiment: qHTS assay to identify small molecule agonists of the glucocorticoid receptor (GR) signaling pathway (AID 720691; active = well fitted activation curve with a large enough effect in the signal ratio in the repeat runs, not every such curve was filed as active; the % refers to the signal ratio)
How it was run: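 HeLa GR-bla reporter line; cells pre-incubated 4 h, compound in DMSO 18 h at 37 C; LiveBLAzer B/G FRET substrate 2 h RT; fluorescence intensity read-out.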

[20] = biological target: Glucocorticoid receptor (Homo sapiens) (UniProt P04150); experiment: qHTS assay to identify small molecule antagonists of the glucocorticoid receptor (GR) signaling pathway (AID 720692; active = well fitted inhibition curve with a large enough effect in the signal ratio in the repeat runs, not every such curve was filed as active; the % refers to the signal ratio)
How it was run: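 Read-out: beta-lactamase FRET substrate fluorescence, 2 h at room temperature, in HeLa cells stably carrying a GRE-driven bla reporter. Compounds were co-incubated with 5 nM dexamethasone agonist (final) for 18 h at 37 C.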
% is scaled to controls: 0 for no effect and ±100 for the full control effect.

Glucocorticoid receptor (Homo sapiens), sequence (P04150 whole entry, looked up): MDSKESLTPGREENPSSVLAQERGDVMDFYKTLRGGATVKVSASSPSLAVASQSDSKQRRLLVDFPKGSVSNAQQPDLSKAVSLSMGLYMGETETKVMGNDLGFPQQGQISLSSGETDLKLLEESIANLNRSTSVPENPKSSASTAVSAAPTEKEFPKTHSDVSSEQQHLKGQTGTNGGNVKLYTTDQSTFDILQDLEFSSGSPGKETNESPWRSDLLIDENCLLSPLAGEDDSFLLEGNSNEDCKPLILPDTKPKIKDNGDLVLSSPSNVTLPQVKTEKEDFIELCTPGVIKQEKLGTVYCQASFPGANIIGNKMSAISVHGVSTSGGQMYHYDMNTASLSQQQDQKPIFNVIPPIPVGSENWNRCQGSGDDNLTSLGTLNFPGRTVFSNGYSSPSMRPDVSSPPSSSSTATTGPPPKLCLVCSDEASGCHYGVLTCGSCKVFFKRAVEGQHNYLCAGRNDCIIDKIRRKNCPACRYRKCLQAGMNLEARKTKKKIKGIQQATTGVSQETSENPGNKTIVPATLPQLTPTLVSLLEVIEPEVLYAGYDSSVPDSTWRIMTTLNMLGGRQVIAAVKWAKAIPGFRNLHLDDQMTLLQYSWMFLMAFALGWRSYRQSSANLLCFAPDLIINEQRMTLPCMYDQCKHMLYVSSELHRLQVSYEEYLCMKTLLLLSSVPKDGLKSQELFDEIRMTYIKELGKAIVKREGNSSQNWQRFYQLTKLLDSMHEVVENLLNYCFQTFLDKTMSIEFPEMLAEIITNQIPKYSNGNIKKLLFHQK

CCCCC(CC)CN1CN(CC(CC)CCCC)CC(C)(N)C1 (stereo not drawn)
inactive: Potency [1] | Potency [2] | Potency [3] | Potency [4] | Potency [5] | Potency [6] | fluorescence, relative to Rose Bengal [7] 0.775% [at 18.6 µM] | fluorescence, % of fluorescein control [8] 0.0031% [at 18.6 µM] | fluorescence, % of fluorescent control [9] -0.0426% [at 18.6 µM] | fluorescence, % of fluorescein [10] -0.025% [at 18.6 µM] | fluorescence, % of fluorescent control [11] -0.0323% [at 18.6 µM] | activity change [12] 0.0339% [at 18.6 µM, active compounds read high] | fluorescence, % of fluorescent control [13] -0.232% [at 18.6 µM] | fluorescence, % of Rose Bengal [14] 0.0615% [at 18.6 µM] | fluorescence, % of fluorescent control [15] -0.127% [at 18.6 µM] | fluorescence, % of fluorescein control [16] -0.051% [at 18.6 µM] | fluorescence, % of fluorescent control [17] -0.0067% [at 18.6 µM]

CC(C)OC(=O)C(O)(CC(=O)O)CC(=O)O
inactive: Potency [1] | Potency [2] | Potency [3] | Potency [4] | Potency [5] | Potency [6] | Potency [7] | Potency [8] | Potency [18] | Potency [9] | Potency [10] | Potency [11] | Potency [12] | Potency [13] | Potency [14] | Potency [15] | Potency [16] | Potency [17]

CC(CCc1ccccc1)NCC(O)c1ccc(O)c(C(N)=O)c1 (stereo not drawn)
inactive: Potency [1] | Potency [2] | Potency [3] | Potency [4] | Potency [5] | Potency [6] | Potency [7] | Potency [8] | Potency [9] | Potency [10] | Potency [11] | Potency [12] | Potency [13] | Potency [14] | Potency [15] | Potency [16] | Potency [19]

CCCCNS(=O)(=O)c1ccc(C)cc1
inactive: Potency [1] | Potency [2] | Potency [3] | Potency [4] | Potency [5] | Potency [6] | Potency [7] | Potency [8] | Potency [9] | Potency [10] | Potency [11] | Potency [12] | Potency [13] | Potency [14] | Potency [15] | Potency [16] | Potency [17] | Potency [19]

COc1cc(C)ccc1O
inactive: Potency [1] | Potency [2] | Potency [3] | Potency [4] | Potency [5] | Potency [6] | Potency [7] | Potency [8] | Potency [18] | Potency [9] | Potency [10] | Potency [11] | Potency [12] | Potency [13] | Potency [14] | Potency [15] | Potency [16] | Potency [17] | Potency [19]

Nc1nc2c(ncn2COCCO)c(=O)[nH]1
inactive: Potency [1] | Potency [2] | Potency [3] | Potency [4] | Potency [5] | Potency [6] | fluorescence, relative to Rose Bengal [7] 2e-05% [at 18.6 µM] | fluorescence, % of fluorescein control [8] 0.0011% [at 18.6 µM] | fluorescence, % of fluorescent control [9] -0.073% [at 18.6 µM] | fluorescence, % of fluorescein [10] 0.029% [at 18.6 µM] | fluorescence, % of fluorescent control [11] 0.0219% [at 18.6 µM] | activity change [12] -0.0229% [at 18.6 µM, active compounds read high] | fluorescence, % of fluorescent control [13] 0.0201% [at 18.6 µM] | fluorescence, % of Rose Bengal [14] -0.264% [at 18.6 µM] | fluorescence, % of fluorescent control [15] 0.0242% [at 18.6 µM] | fluorescence, % of fluorescein control [16] -0.0997% [at 18.6 µM] | fluorescence, % of fluorescent control [17] 0.176% [at 18.6 µM] | Potency [19] | Potency [20]
